Bioassay records: PubChem BioAssay, National Center for Advancing Translational Sciences (NCATS)
ELG1 genotox: genotoxicity induction in ELG1-luciferase HEK293T cells; HEK293T ELG1-luciferase reporter, luminescence, 16 h; Potency, µM (series often up to 46 µM), hits mostly activators; actives 1.3% (n = 330,000); AID 504466; note: nearly all actives have a fitted effect of over 60% in size
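HEK293T cells expressing luciferase-tagged ELG1 were treated with compound or DMSO for 16 hr at 37°C. Luciferase activity was then read after 30 min with ONE-Glo at room temperature; rising signal flags genetic stress.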
NPC1 prom act: activates the NPC1 promoter; Huh7 NPC1 promoter luciferase reporter, 24 h; Potency, µM (titrated, usually from 9.22 µM), usual class: activators; actives 2.4% (n = 320,000); AID 485313; note: nearly all actives have a fitted effect of over 60% in size
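Readout is luciferase luminescence, reflecting NPC1 promoter activation in stably transfected Huh7 cells after 24 h compound exposure at 37 °C in reduced-serum medium with 10% FBS.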
SMN2 splice enh: SMN2 splice variant enhancement. Potency, µM (highest dose often 46.1 µM), usual class: activators. HEK293 SMN2-luciferase splicing reporter, luminescence, 30-36 h. actives 2.8% (n = 210,000); note: nearly all actives have a fitted effect of over 55% in size
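HEK293 cells carry an SMN2 […]–luciferase reporter in which exon 7 inclusion puts luciferase in frame. Cells were plated 10-12 h before compound addition, then incubated 30-36 h at 37C. ONE-Glo luminescence was read; sodium butyrate at 4.5 mM final served as control.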
Rab9 promoter act: activators of Rab9 promoter; AID 485297; Potency, µM (doses to about 9.22 µM), usual class: activators; actives 2.8% (n = 320,000); Huh7 Rab9 promoter-luciferase reporter, luminescence, 24 h; note: nearly all actives have a fitted effect of over 60% in size
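Rab9 promoter-driven luciferase in stably transfected Huh7 cells; 1500 cells/well rested 2 h, exposed to compound in DMSO for 24 h at 37 °C, 5% CO2. Luminescence read 10 min after adding luciferase reagent at ambient temperature.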
FLuc counter: firefly luciferase modulation, counter-screen for miR-21 project. P08659. purified FLuc, Km substrates, luminescence inhibition. Potency, µM (top dose mostly 57.5 µM), most hits filed as inhibitors. actives 6.9% (n = 360,000); note: nearly all actives have a fitted effect of over 55% in size
Target sequence (P08659 whole entry, looked up): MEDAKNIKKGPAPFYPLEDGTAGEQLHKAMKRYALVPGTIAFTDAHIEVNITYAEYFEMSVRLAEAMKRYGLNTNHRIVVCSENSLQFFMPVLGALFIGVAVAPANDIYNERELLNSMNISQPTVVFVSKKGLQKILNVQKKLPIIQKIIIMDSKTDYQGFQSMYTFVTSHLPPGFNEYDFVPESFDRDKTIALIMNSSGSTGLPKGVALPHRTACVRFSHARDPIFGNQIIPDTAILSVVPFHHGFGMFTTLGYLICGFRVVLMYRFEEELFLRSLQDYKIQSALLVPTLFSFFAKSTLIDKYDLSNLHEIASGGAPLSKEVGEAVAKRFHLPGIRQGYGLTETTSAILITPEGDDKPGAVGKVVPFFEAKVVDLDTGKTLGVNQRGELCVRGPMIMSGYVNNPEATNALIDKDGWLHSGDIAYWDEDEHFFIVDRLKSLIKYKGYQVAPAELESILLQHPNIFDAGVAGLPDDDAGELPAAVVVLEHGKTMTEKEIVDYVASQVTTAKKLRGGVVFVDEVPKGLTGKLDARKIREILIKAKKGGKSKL
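Biochemical qHTS of compounds, final roughly 60 µM downward over six points, against 10 nM purified firefly luciferase using Km concentrations of substrates (10 uM D-luciferin, 10 uM ATP) in Tris acetate pH 7.5 buffer; luminescence output.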
A number is an active result; – = inactive; ? = inconclusive; · = no result shown; [ ] = remark or other dose. Rows were chosen to be rich in hits. Some 7.5% of all compounds tested hit in one or more screens of this group. Calls come from the whole dose curve; as a rule, active = well fitted curve in the direction sought with a large enough effect; inconclusive = small, poorly fitted or top-dose-only effect, or another doubt; inactive = no such curve, though single readings can be large; an effect the other way counts as inactive or inconclusive.

SMILES	ELG1 genotox	NPC1 prom act	SMN2 splice enh	Rab9 promoter act	FLuc counter
CCOc1ccc2c(c1)c(=O)c(C(=O)c1ccc(CC)cc1)cn2CC(=O)Nc1cccc(Cl)c1	·	·	–	·	–
O=C(COc1ccccc1)N=C1SC2CS(=O)(=O)CC2N1CCc1ccccc1 (configuration not stated)	–	–	·	–	–
Cc1ccccc1N1CCN(C2CCCN(C(=O)c3ccsc3)C2)CC1 (configuration not stated)	–	–	·	–	–
O=C(NC(=S)Nc1ccc2c(c1)OCCO2)c1ccccc1	?	0.63µM	7.1µM	0.89µM	1.2µM
CCc1cccc(C)c1NC(=S)NCC(c1cccnc1)N1CCOCC1 (configuration not stated)	–	–	–	–	–
O=C(O)c1ccc2nc(-c3cc4cc(Cl)ccc4oc3=O)[nH]c2c1	·	·	·	·	21µM
COc1ccc(C(=O)/C=C/c2cn(CC(O)CN3CCCCCC3)c3ccccc23)cc1OC (configuration not stated)	·	·	–	·	?
Oc1ccc(O)c(-c2cnns2)c1	–	–	–	–	8.5µM
Cn1cc(S(=O)(=O)N2CCCC2)cc1C(=O)N1CCN(c2ccccc2)CC1	–	–	·	–	–
Nc1c2c(nc3sc4c(c13)CCCCC4)CCCCC2	?	1.41µM	?	1.58µM	1.69µM
Cc1nc(C)c(-c2ccc(SCC(=O)Nc3ccccc3)nn2)s1	–	–	·	–	?
COc1cc(OC)cc(C(=O)N[C@H](C(=O)OCC(=O)N2CCc3ccccc32)C(C)C)c1	–	–	–	–	15µM
Cc1ccc(C(=O)COC(=O)c2ccc(Cl)c(N)c2)s1	–	?	·	3.2µM	1.3µM
CC1CCN(c2oc(-c3ccccc3Cl)nc2C#N)CC1	?	?	·	?	11µM
CCOc1ccc(NC(=O)c2ccc(N)cc2)cc1	?	?	?	?	9.53µM
O=C(COC(=O)c1cccs1)NCCC1=CCCCC1	–	–	?	–	19µM
Cc1cccc(-c2cc(C(=O)Nc3ccncc3)c3ccccc3n2)c1	–	–	·	–	23.9µM
Cc1ccc(S(=O)(=O)N2CCCC2CNC(=O)c2ccc(F)c(F)c2)cc1 (configuration not stated)	–	–	·	–	–
COc1ccc(C(=O)CCC(=O)Nc2cccnc2)cc1OC	–	–	·	–	–
S=c1[nH]nc(-c2cc(-c3ccccc3)n[nH]2)n1/N=C/C=C/c1ccco1	–	–	·	–	13µM
COc1ccc(CC(=O)NNC(=O)COc2ccc(C)cc2)cc1S(=O)(=O)N1CCOCC1	–	–	·	–	–
CN1C(=O)/C(=C\c2cc(N=Nc3ccccc3)ccc2O)SC1=S	–	–	–	–	?
O=C(NCCc1ccccc1)c1ccccc1F	?	0.63µM	·	0.28µM	?
Cc1ccc2nc(NC(=O)c3ccc(OCC4CCCO4)cc3)sc2c1 (configuration not stated)	–	?	–	?	3µM
N#Cc1c(C(F)(F)F)cc(=O)n2c1[nH]c1ccccc12	–	–	·	–	27µM
SMILES	ELG1 genotox	NPC1 prom act	SMN2 splice enh	Rab9 promoter act	FLuc counter
CCN1CCC(N(Cc2ccc3c(c2)OCO3)C(=O)Nc2cc(F)ccc2F)CC1	·	·	·	·	–
CCOc1ccc(OCCSc2nnnn2-c2ccccc2)cc1	–	–	·	–	?
O=C(NCc1cc([N+](=O)[O-])ccc1O)c1cccnc1Sc1ccc(Cl)cc1	6.5µM	?	·	–	?
CC(C)Cc1csc(NC(=O)C(C)C)c1C(=O)O	–	–	·	–	–
Clc1ccc(OCCCN2CCCCC2)c(Br)c1	–	?	?	?	15µM
CCCCNC(=O)/C(C#N)=C/c1ccc2c(c1)OCCO2	?	–	–	–	9.53µM
CCOC(=O)c1ccc(NC(=O)Cn2nnc3ccccc32)cc1	?	3.55µM	–	2.82µM	10.7µM
CCN(CC)S(=O)(=O)c1ccc(N2CCCC2)c(NC(=O)c2ccc(N3CCCC3=O)cc2)c1	–	–	·	–	–
Cc1cc(C)c2c(N)c(C(=O)Nc3ccc([N+](=O)[O-])cc3)sc2n1	?	0.5µM	·	0.79µM	–
CC(C)(C)OC(=O)N1CCC[C@H]1C(=O)O	–	–	·	–	–
Cc1cc(C(=O)COC(=O)c2ccccc2NCCO)c(C)n1CC1CCCO1 (configuration not stated)	?	?	·	?	1.51µM
[N-]=[N+]=N[C@@H]1[C@H](O)[C@H](CO)O[C@@H]1n1cnc2c(N)ncnc21	·	·	–[9.22 µM]	·	·
N/C(=N\OC(=O)CC1CCCCC1)c1ccc(Cl)cc1	?	–	·	–	7.6µM
Cc1cc(C(=O)Nc2ccc3ccccc3c2)c(C)o1	0.65µM	1.4µM	·	3.5µM	1.3µM
COc1ccc2sc(NC(=O)NC(=O)c3c(Cl)cccc3Cl)nc2c1	–	–	·	–	19µM
Cc1cccc(NC(=O)c2ccc3ccccc3n2)c1C	?	?	13µM	?	0.85µM
O=c1c2sccc2nc(SCc2cc(=O)n3cc(Cl)ccc3n2)n1Cc1ccccn1	?	?	–	3.5µM	–
O=C(NC(=O)c1ccccc1)Nc1ccc(-c2cnco2)cc1	–	?	·	?	?
COc1cc2c(=O)n(Cc3ccccc3Cl)c(=O)n(CC(=O)Nc3ccccc3)c2cc1OC	·	·	–	·	–
Cc1cccc(-n2c(SCC(=O)Nc3ncc(Cl)cc3Cl)nc3ccccc32)c1	–	–	–	–	–
CC[C@@H](C)[C@H](NS(=O)(=O)c1cccc2ccccc12)C(=O)N[C@H](C=O)Cc1c[nH]c2ccccc12	·	·	–	·	·
c1ccc2c(c1)oc1c(NCC3CCCO3)ncnc12 (configuration not stated)	–	–	–	–	17µM
CC(C)=CC(=O)Nc1ccc(S(=O)(=O)Nc2onc(C)c2C)cc1	–	–	·	–	–
O=C(c1ccc2nsnc2c1)N1CCN(c2ccc([N+](=O)[O-])cc2)CC1	–	–	·	–	–
COc1ccccc1Oc1ncnc2c1cnn2-c1ccccc1	?	?	13µM	4µM	12µM
SMILES	ELG1 genotox	NPC1 prom act	SMN2 splice enh	Rab9 promoter act	FLuc counter
COc1ccc(N2CSC3=C(C#N)C(c4cc(OC)ccc4OC)CC(=O)N3C2)c(OC)c1 (configuration not stated)	–	–	–	–	?
CC(C)c1ccc(O)c(NC(=O)c2cccnc2)c1	–	–	–	–	–
COc1ccc(CCNC(=O)C2CCN(S(=O)(=O)c3ccc4nc5c(c(C(=O)O)c4c3)CCCC5)CC2)cc1OC	–[9.26 µM]	–	·	–	–
CCOc1ccc(NC(=O)c2ccc3nccnc3c2)cc1	?	–	–	?	17µM
COc1ccc(N2CCN(S(=O)(=O)CCNC(=O)COc3ccccc3F)CC2)cc1	·	·	·	·	–
Cc1cc(C)n2nc(C(=O)OCC(=O)N(CC(C)C)C3CCS(=O)(=O)C3)nc2n1 (configuration not stated)	–	·	·	·	·
COc1ccc(-c2nc3ccccc3o2)cc1NC(=O)C(C)(C)Oc1ccc(Br)cc1	·	·	–	·	–
c1ccc(-c2csc(Nc3ccc4c(c3)OCCO4)n2)cc1	·	·	4µM	·	0.54µM
Cc1cccc(/C=C2\CCC(=C3SCCCS3)C2=O)c1	?	0.32µM	?	0.089µM	0.085µM
COc1ccc(NC(=O)c2ccc(=O)oc2)cc1	–	–	–	–	?
